Giardia killer – Giardia lamblia killing; Giardia lamblia trophozoite viability; activity change, % at 7.66 µM, hits read low; 0.15% of 340,000 active; in the data active means activity change below about -80%; inconclusive means between about -30% and that limit;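 further: parasites exposed to compound for two days anaerobically before the ATP read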
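Luminescent ATP signal served as the viability read-out, measured 15-30 min after adding ATP detection reagent to trophozoites that had been incubated with compounds for 48 hrs at 37 deg C anaerobically at 100 cells/well.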
IL-1B inflam inh – inhibitors of inflammasome signaling (IL-1 beta secretion); 4.7% of 360,000 active; activity change, % at 57.5 µM; THP-1 LPS/ATP IL-1B secretion, AlphaLISA, 16 h; active compounds read low; in the data active means activity change below about -50%; inconclusive means mostly about -30% to -49%
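Secreted IL-1B measured by AlphaLISA bead assay after 16 h compound exposure of THP-1 cells; compounds (final up to 57.5 uM) added 1 h before LPS (250 ng/mL) and ATP (1.25 mM) stimulation; lower signal means less secretion.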
TDP1 inh – inhibitors of human tyrosyl-DNA phosphodiesterase TDP1; Q9NUW8; recombinant TDP1, AlphaScreen DNA substrate cleavage; Potency, µM (top dose mostly 130 µM), without a hit: top-dose activity change, negative = inhibition, most hits filed as inhibitors; 0.28% of 350,000 active; further: potency means the concentration at half of the fitted maximal effect; nearly all actives have a fitted effect of over 40% in size
Target sequence (Q9NUW8 whole entry, looked up): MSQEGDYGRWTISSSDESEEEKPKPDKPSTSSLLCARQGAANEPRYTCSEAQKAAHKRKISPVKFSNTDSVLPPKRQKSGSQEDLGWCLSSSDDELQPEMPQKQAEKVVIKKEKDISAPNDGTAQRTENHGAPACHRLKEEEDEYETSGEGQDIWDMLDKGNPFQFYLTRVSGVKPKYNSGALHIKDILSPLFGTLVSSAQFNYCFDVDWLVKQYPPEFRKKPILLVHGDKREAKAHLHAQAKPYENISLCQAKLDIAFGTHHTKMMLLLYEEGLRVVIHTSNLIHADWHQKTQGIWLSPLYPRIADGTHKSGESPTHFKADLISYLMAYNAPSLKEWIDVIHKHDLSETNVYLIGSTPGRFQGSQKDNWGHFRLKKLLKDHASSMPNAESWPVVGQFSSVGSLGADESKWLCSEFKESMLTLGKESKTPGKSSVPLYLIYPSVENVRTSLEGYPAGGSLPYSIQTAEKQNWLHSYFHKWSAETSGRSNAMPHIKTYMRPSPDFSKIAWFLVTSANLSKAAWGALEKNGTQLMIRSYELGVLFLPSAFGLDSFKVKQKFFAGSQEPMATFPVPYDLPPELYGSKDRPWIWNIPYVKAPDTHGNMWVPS
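Recombinant E. coli-expressed Tdp1 (1 nM) preincubated with compound 15 min at RT, then 5'-biotin/3'-phosphotyrosine-FITC DNA substrate (15 nM) added for 5 min. AlphaScreen beads (10 ug/ml) added, 10 min RT; tyrosine-FITC cleavage read as signal loss.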
TDP1 cell CPT – DT40-hTDP1 cell growth loss with CPT | 12% of 420,000 active | Potency, µM (series often up to 46.2 µM), for the others: at the top dose activity change, negative = growth inhibition, actives largely listed as inhibitors | chicken DT40 Tdp1-/-;hTDP1 cells + 20 nM CPT, ATP luminescence, 48 h; further: potency means the concentration at half of the fitted maximal effect; nearly all actives have a fitted effect of over 55% in size
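Chicken DT40 Tdp1-/- cells complemented with human TDP1, 400 cells/well, exposed to compounds plus 20 nM camptothecin for at least 48 h at 37 C; viability read as ATP content by CellTiter-Glo luminescence.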
ELG1 repair inh – inhibitors of ELG1-dependent DNA repair in HEK293T cells | HEK293T ELG1-luciferase reporter, luminescence, 16 h; DNA damage induced by 5-fluorouridine | Potency, µM (top dose mostly 46.1 µM), without a hit: at the highest dose activity change, negative = inhibition, hits mostly inhibitors | 2.3% of 330,000 active; further: potency means the concentration at half of the fitted maximal effect; nearly all actives have a fitted effect of over 55% in size
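DMSO vehicle served as the neutral condition. Each well held 2,000 cells given 5-fluorouridine plus compound; after 16 hr at 37 °C/5% CO2, ONE-Glo was added and luciferase measured 30 min later.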
DT40 TDP1 no CPT – qHTS for Inhibitors of human tyrosyl-DNA phosphodiesterase 1 (TDP1): qHTS in cells in absence of CPT | Potency, µM (highest dose often 46.2 µM), for inactives: at the top dose activity change, negative = growth inhibition, actives largely listed as inhibitors | DT40 Tdp1-/- hTDP1 cells, no CPT, ATP luminescence, 48 h | 15% of 420,000 active; further: potency means the concentration at half of the fitted maximal effect; nearly all actives have a fitted effect of over 55% in size
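No-CPT arm: Tdp1-/-;hTDP1 DT40 cells (400/well) plus compounds, incubated ≥48 hr at 37 °C. Readout CellTiter-Glo luminescence.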
* hit, by the source's call; ? = inconclusive; . = no result shown; [ ] = remark or other dose. A selection: hits, their analogues and other compounds. The true share with any hit is near 19%. Unless noted, the call rests on the fitted dose curve; in most records, active means well fitted curve in the direction sought with a large enough effect; inconclusive means small, poorly fitted or top-dose-only effect, or another doubt; inactive means no such curve, though single readings can be large; an effect the other way counts as inactive or inconclusive. On the % scale 0 is the no-effect control and ±100 the full control effect.

SMILES	Giardia killer	IL-1B inflam inh	TDP1 inh	TDP1 cell CPT	ELG1 repair inh	DT40 TDP1 no CPT
Cc1cc(C)cc(Cn2c3ccc(NC(=S)NC4CCCCC4)cc3c(=O)n2C)c1	.	-15	.	23µM*	.	?
COc1cc2c(cc1OC)CN(c1ccc([N+](=O)[O-])cc1C#N)CC2	3	?	7%	21µM*	?	13µM*
Cc1ccc(NC(=O)CN2C(=O)N/C(=C\c3cccn3-c3cccc(C(=O)O)c3)C2=O)cc1	-10	8	2.8µM*	3%	9%	-28%
COc1ccc(C2=NN(S(C)(=O)=O)C(c3cccs3)C2)cc1OC (stereo not given)	-1	-9	4%	-8%	?	-29%
CC(=O)c1cccc(CN2CCN(CC(C)C)C(CCO)C2)c1 (stereo not given)	-3	1	1%	-7%	-11%	-2%
FC(F)(F)c1cccc(Sc2cc(C(F)(F)F)nc(-c3ccccn3)n2)c1	-14	6	5%	18µM*	?	21µM*
O=C(c1n[nH]c2c1CCCC2)N1CCC(n2c(C3CCCO3)nc3ccccc32)CC1 (stereo not given)	.	.	.	-6%[9.04 µM]	.	-26%
O=c1c2c(n3nnnc3n1Cc1ccccc1)-c1ccccc1CC21CCCC1	26	14	-4%	-29%	-5%	?
CN(c1ccc(OCC(=O)Nc2ccc(S(N)(=O)=O)cc2)cc1)S(=O)(=O)c1ccc(F)cc1	-3	20	.	?	.	?
CCN(CC)c1cc(C)c2cc(NC(=O)c3ccc(OC)c(OC)c3)ccc2n1	.	.	9%	21µM*	.	23µM*
O=C(NNC(=O)c1cc(-c2ccncc2)nc2ccccc12)c1cccc(Cl)c1	3	7	.	-9%	?	-24%
Cc1ccc2nc(-c3ccc(NC(=O)COC(=O)c4ccc(Br)o4)cc3)sc2c1	?	28	1%	?	?	?
NS(=O)(=O)c1ccc(CCNC(=O)c2ccc3c(=O)n4c(nc3c2)CCCCC4)cc1	-21	0	0%	2%	-19%	-4%
CCCn1c(C)cc(C(=O)COC(=O)c2ccc(Cl)c(S(=O)(=O)N3CCCC3)c2)c1C	11	11	6%	23µM*	?	15µM*
Nc1cccnc1Sc1cccc(Cl)c1	1	7	8%	-20%	20%	-16%
CCN(CC)c1ccc(NC(=O)c2ccc3c(c2)OCO3)c(C)c1	-14	-17	6%	?	-6%	?
Clc1ccc(CSc2nnc(-c3ccccn3)n2Cc2ccco2)c(Cl)c1	-7	-1	6%	?	0%	29µM*
COc1cc(C(C)=O)ccc1OCCCN1CCC(Cc2ccccc2)CC1	3	-55*	6%	?	-9%	?
CCOC(=O)C1CCN(S(=O)(=O)c2c(C)[nH]c(C)c2C(=O)N2CCCCC2)CC1	-1	-17	1%	4%	-12%	-5%
Cc1ccc(S(=O)(=O)NCc2ccccc2)cc1C(=O)N1CCCC(C(F)(F)F)C1 (stereo not given)	-3	-12	-8%	?	0%	18µM*
CC(c1nc2ccccc2[nH]1)n1c(-c2ccncc2)nc2ccccc21 (stereo not given)	.	13	.	-11%	.	-7%
COc1cc(OC)c(N(C)S(=O)(=O)c2cccc(C(=O)NC(C)C3CC4CCC3C4)c2)cc1Cl (stereo not given)	3	18	1%	18µM*	-10%	23µM*
CS(=O)(=O)c1ccccc1-c1nc(-c2ccc(C(F)(F)F)cc2)no1	5	?	1%	?	?	16µM*
CCOC(=O)c1c(C)n(C)c2ccc(O)c(CN3CCN(C)CC3)c12	-6	-1	6%	-7%	-15%	-18%
COc1ccccc1NS(=O)(=O)c1ccc(C(=O)N2CCN(c3ccccc3)CC2)cc1	-6	-7	2%	?	?	?
SMILES	Giardia killer	IL-1B inflam inh	TDP1 inh	TDP1 cell CPT	ELG1 repair inh	DT40 TDP1 no CPT
CCn1c(SCC(=O)Nc2ccc(OC)c(S(=O)(=O)N3CCCCC3)c2)nnc1C1CC1	-13	-12	1%	6%	2%	10%
CC(=O)c1cn(CC(=O)Nc2ccccc2Cl)c2ccccc12	-11	32	.	16µM*	-5%	9.2µM*
Cc1ccccc1C(=O)Nc1ccccc1C(=O)OCc1cc(=O)n2ccsc2n1	.	.	4%	-1%	.	-12%
C=CCn1c(=O)c(C(=O)Nc2cc(C)ccn2)c(O)c2ccccc21	-2	0	.	29µM*	11%	26µM*
c1ccc2c(c1)c1c(c3ccccc32)CN2CCCC2C1 (stereo not given)	2	-97*	.	5.2µM*	.	8.2µM*
COc1ccc(-c2n[nH]c(=S)n2/N=C/C=C\c2ccccc2OC)cc1	-1	32	-1%	23µM*	?	10µM*
COc1ccc(/C=C/c2ccnc3ccccc23)c(OC)c1	.	.	.	22µM*	.	18µM*
O=C(CC1CC2CCC1C2)Nc1nc(-c2ccccn2)cs1 (stereo not given)	9	91	8%	?	21µM*	6.5µM*
CC(C)CNc1ncnc2[nH]ncc12	-15	37	.	-14%	.	-23%
Cc1cc(C)c(S(=O)(=O)Nc2ccc(C(=O)O)cc2)cc1S(=O)(=O)Nc1ccc(C(=O)O)cc1	4	23	.	0%	.	-13%
CC1(N2CCOCC2)C(=O)c2ccccc2C1=O	5	14	-3%	6%	1%	-17%
O=C(/C=C/c1ccccc1[N+](=O)[O-])NCCN1C(=O)S/C(=C\c2ccc(F)cc2)C1=O	-1	33	7%	3%	?	-21%
O=C(c1ccncc1)c1ccc(NC(=O)c2cccs2)cc1	-5	18	5%	2%	?	-5%
O=C(NCCN1CCC(n2c(=O)[nH]c3ccccc32)CC1)c1ccc(C(F)(F)F)cc1C(F)(F)F	.	-28	.	5.8µM*	.	4.6µM*
COc1cc(/C=C/C(=O)OCC(=O)Nc2ccc(Cl)cn2)ccc1O	-1	0	28µM*	-29%	?	-22%
O=C(CCl)N(c1ccccc1)C1CCS(=O)(=O)C1 (stereo not given)	5	-89*	3%	8.2µM*	?	8.2µM*
COc1cc(-c2nnc(SCC(=O)c3ccccc3)o2)cc(OC)c1OC	20	-4	-2%	?	?	?
Cc1ccc(NC(=O)COC(=O)CSC(=S)N2CCOCC2)cc1C	-3	1	2%	9%	-13%	-6%
CCOC(=O)C1=C(N2CCCCC2)c2cc3c(n2C1=O)CCCC3	-28	0	12%	?	?	9.2µM*

From PubChem BioAssay
